In PubChem BioAssay one finds fluorescence ratio and inhibition data, which are given here for four compounds.

Structures are written as SMILES. Calls of active or inactive are those of the source. No rule for the calls is given here.

System in the first experiment: not listed separately
As to the kind of experiment: Cy5 fluorescence interference with SSB-bound oligo, artefact control for HCV NS3 helicase inhibitor project, biochemical, NIH Clinical Collection, E. coli SSB (AID 743268).
Conditions: not given
With `CO[C@H]1C=CO[C@@]2(C)Oc3c(C)c(O)c4c(O)c(c5c(c4c3C2=O)=NC2(CCN(CC(C)C)CC2)N=5)NC(=O)C(C)=CC=C[C@H](C)[C@H](O)[C@@H](C)[C@@H](O)[C@@H](C)[C@H](OC(C)=O)[C@@H]1C`, the fluorescence ratio was 0.96 (inactive).

For the compound `CO[C@H]1C=CO[C@@]2(C)Oc3c(C)c(O)c4c(O)c(c(/C=N/N5CCN(C6CCCC6)CC5)c(O)c4c3C2=O)NC(=O)C(C)=CC=C[C@H](C)[C@H](O)[C@@H](C)[C@@H](O)[C@@H](C)[C@H](OC(C)=O)[C@@H]1C`, the fluorescence ratio was 1.02 (inactive). For `CC/C(O)=N/S(=O)(=O)c1ccc(-c2c(-c3ccccc3)noc2C)cc1`, the fluorescence ratio is 1.03 (inactive).

A further experiment deals with Hepatitis C virus NS3 helicase. As to the kind of experiment: HCV NS3 helicase inhibitors, primary screen, biochemical, fluorescence polarization, NIH Clinical Collection (AID 743270). To be noted: NS3 helicase binding to Cy5-dT15 DNA, stronger effect = higher value, concentration not given here.
`O=C(O)COCCN1CCN([C@@H](c2ccccc2)c2ccc(Cl)cc2)CC1`: the inhibition was -1.98% (inactive). As to `CO[C@H]1C=CO[C@@]2(C)Oc3c(C)c(O)c4c(O)c(c5c(c4c3C2=O)=NC2(CCN(CC(C)C)CC2)N=5)NC(=O)C(C)=CC=C[C@H](C)[C@H](O)[C@@H](C)[C@@H](O)[C@@H](C)[C@H](OC(C)=O)[C@@H]1C`, the inhibition was -2.77% (inactive). `CO[C@H]1C=CO[C@@]2(C)Oc3c(C)c(O)c4c(O)c(c(/C=N/N5CCN(C6CCCC6)CC5)c(O)c4c3C2=O)NC(=O)C(C)=CC=C[C@H](C)[C@H](O)[C@@H](C)[C@@H](O)[C@@H](C)[C@H](OC(C)=O)[C@@H]1C`: the inhibition was -3.56% (inactive). The same measure, in the same setting: in the case of `CC/C(O)=N/S(=O)(=O)c1ccc(-c2c(-c3ccccc3)noc2C)cc1` it was -1.97% (inactive).

What is called inhibition is the change of the read-out against control, counted positive when it falls.
